High-throughput results as filed in PubChem.
M1 antagonist: M1 muscarinic receptor (rat) antagonism | CHO-M1 cells, Fluo-4 calcium, ACh EC80 antagonist mode; stronger effect = lower value | B-score at 10 µM | actives 3.4% (n = 64,000) | AID 628;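 active = calcium fluorescence response, raw or row-and-column corrected B-score, differing from the plate sample mean either way at a set confidence level, mostly lower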
Her2 expr inh: Her2 kinase expression inhibition. P04626. SKBR-3 HER2 protein level, AlphaScreen, 18-24 h; stronger effect = lower value. HER2 level % of control, % at 10 µM. actives 0.69% (n = 65,000). AID 645;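 active = HER2 level under 5% of the carrier-only control; inconclusive = no clear call, values can overlap the other calls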;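 also: 100% = DMSO carrier and 0% = 500 nM PU-H71 HSP90 inhibitor; lower value means stronger loss of Her2 protein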
JNK3 inh: inhibitors of human JNK3 kinase | actives 0.61% (n = 60,000) | AID 746 | inhibition, % at 8 µM | purified JNK3 kinase activity, HTS | P53779; in the data active = inhibition above about 17%;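 also: 0% = DMSO and 100% = reference inhibitor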
M1 agonist: agonists of M1 muscarinic receptor. CHO-M1 cells, Fluo-4 calcium fluorescence, agonist mode; stronger effect = higher value. B-score at 10 µM. actives 3% (n = 64,000);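 active = fluorescence rise, raw or as B-score row- and column-corrected plate score, outside the 99.7% band of its plate's samples, either direction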
FXIIa mix inh: factor XIIa (human) inhibition, mixture screen. AID 684. P00748. inhibition, % at 5 µM. purified FXIIa, fluorogenic substrate, pooled mixtures. actives 0.2% (n = 62,000);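 also: 0% = enzyme without compound and 100% = no enzyme blank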
Target sequence (P00748 20-372 limits assumed): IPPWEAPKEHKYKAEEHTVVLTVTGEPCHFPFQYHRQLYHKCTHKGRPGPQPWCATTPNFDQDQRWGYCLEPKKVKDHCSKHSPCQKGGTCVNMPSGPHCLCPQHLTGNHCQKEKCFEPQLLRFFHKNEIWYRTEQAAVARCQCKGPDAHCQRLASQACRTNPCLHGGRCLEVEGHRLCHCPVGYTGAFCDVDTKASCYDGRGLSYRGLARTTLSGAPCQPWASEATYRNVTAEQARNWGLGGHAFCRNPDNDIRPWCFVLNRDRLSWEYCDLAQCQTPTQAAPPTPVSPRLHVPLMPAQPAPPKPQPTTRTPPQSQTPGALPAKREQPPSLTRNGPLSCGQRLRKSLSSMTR
Target sequence (P00748 373-615 limits assumed): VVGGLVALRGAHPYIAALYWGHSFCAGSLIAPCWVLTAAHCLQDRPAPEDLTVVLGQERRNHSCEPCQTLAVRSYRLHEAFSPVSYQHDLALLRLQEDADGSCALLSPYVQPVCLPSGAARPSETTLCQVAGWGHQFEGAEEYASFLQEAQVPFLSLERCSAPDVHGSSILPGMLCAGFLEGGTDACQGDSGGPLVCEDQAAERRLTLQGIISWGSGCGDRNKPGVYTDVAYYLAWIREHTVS
FXIa mix inh: factor XIa (human) inhibition, mixture screen; P03951; purified FXIa, fluorogenic substrate, pooled mixtures; inhibition, % at 5 µM; actives 0.19% (n = 62,000); AID 680;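 also: each value is inhibition by a whole ten-compound pool holding the compound; 0% = enzyme with no mixture and 100% = wells lacking enzyme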
M1 ag confirm: confirmation of rat M1 muscarinic receptor agonists | shares compounds with M1 agonist | CHO-M1 cells, Fluo-4 calcium fluorescence, agonist mode; actives lie on both sides | fluorescence change (max-min) at 10 µM | actives 19% (n = 1,700);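 active = fluorescence change differs from the solvent-only DMSO control mean at a set confidence level in both duplicate runs; inconclusive = differs from solvent-only control mean in just one of two runs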;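 also: an EC20 dose of acetylcholine follows compound addition during the same imaging run; raw fluorescence intensity difference in instrument units with no normalization to controls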
M4 agonist ctr: rat M4 muscarinic agonism, M1 counter-screen. shares compounds with M1 agonist. CHO M4/Gqi5 cells, Fluo-4 calcium fluorescence, agonist mode; actives lie on both sides. fluorescence change (max-min) at 10 µM. actives 9% (n = 1,700);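 active = fluorescence change differing from the plate's solvent-only control wells at 99.7% confidence in both duplicates, whether higher or lower; inconclusive = differs from solvent controls in only one of two duplicates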
The depositor's hits bear a star; u = inconclusive; x = no result shown. An excerpt weighted towards active compounds, which were near 6.9% of everything screened. Rule as the data show it, unless noted: active = inhibition above about 20% (passing the limit was not always enough); inactive = the rest.

SMILES	M1 antagonist	Her2 expr inh	JNK3 inh	M1 agonist	FXIIa mix inh	FXIa mix inh	M1 ag confirm	M4 agonist ctr
CSc1nc(-c2ccco2)cc(-c2ccccc2)c1C#N	0.1	86	0	15*	4	11	u	u
Nc1nc(CN2CCCCC2)cs1	0.8	207	7	-0.2	3	3	x	x
c1ccc2c(c1)nc(N1CCN(C3CCCCC3)CC1)c1nnnn12	-0.93	73	3	-0.49	-1	8	x	x
Cn1c2ccc(Cl)cc2c2nc3ccccc3nc21	-0.88	66	1	18*	14	2	11	2.6
Clc1nc2sccn2c1/C=N/n1cnc2ccccc21	-0.8	32	x	8.4*	6	7	-9.2	-46
COc1ccccc1NC(=O)C1=C(C)Nc2nc(-c3cccs3)nn2C1c1cccc(O)c1 (stereo not given)	-1.3	65	-2	8.5*	7	10	u	u
Cc1cccc(N2CCN(c3nc4ccc(Cl)cc4n4cnnc34)CC2)c1C	-0.013	30	10	-1.1	11	4	x	x
Cc1cc(C)nc(N2CCC(C(=O)Nc3cccc(C(F)(F)F)c3)CC2)n1	-0.71	74	-5	0.063	12	2	x	x
COC(=O)c1ccc(CNC(=O)COc2ccccc2Br)o1	-0.44	109	9	-0.03	2	1	x	x
Cc1nc(SCC(=O)N2CCC(C(N)=O)CC2)n[nH]1	-0.18	128	9	3.9*	12	1	u	-45
CCOC(=O)C1CCN(c2nc3ccccc3nc2C(C#N)C(=O)OC(C)COC)CC1 (stereo not given)	-0.091	91	6	6.2*	3	12	u	-52
COc1cccc(C2C=C(c3ccc(OC)cc3OC)Nc3nnnn32)c1 (stereo not given)	0.62	54	-8	3.3*	3	2	37	8.4
Oc1ccc(-c2nc3ccccn3c2NCc2ccc3c(c2)OCO3)cc1	-2.6	44	-1	4*	-3	-3	-4.7	-23
Cc1ccc2c(c1)c1nc3ccccc3nc1n2CCN1CCOCC1	-0.02	35	2	7.2*	5	6	-9	-21
CCCCOc1ccc(C2C3CN(C(=O)OCC)CC=C3C(C#N)=C(N)C2(C#N)C#N)cc1OC (stereo not given)	0.044	74	3	-0.63	4	9	x	x
O=C(Nc1ncnc2c1ncn2C1OC(COC(=O)c2ccccc2)C(F)C1O)c1ccccc1 (stereo not given)	-1.1	126	4	2.6*	0	-2	-11	-12
C/C(O)=c1/ccc2cccc3nc(C)nc1c23	-0.86	87	-10	114*	1	6	896*	814*
CCCN1CC=C2C(C#N)=C(N)C(C#N)(C#N)C(c3cccc(OC)c3OC)C2C1 (stereo not given)	-0.9	81	0	89*	1	3	666*	628*
Cc1nc2sccn2c1-c1nc(C2CC2)c(C(=O)c2ccc3c(c2)NC(=O)CO3)s1	-0.99	89	-1	-0.027	1	8	x	x
COc1ccc(S(=O)(=O)N(Cc2ccccc2)Cc2nc(-c3ccccc3)no2)cc1	-0.74	90	3	23*	-15	-1	5.4	-41
CC(=O)Oc1ccc2cc(-c3nc4ccccc4n3C)c(=O)oc2c1	0.27	81	4	5.8*	10	-17	45	16
CCC(C)NC(=O)CS(=O)Cc1nc(-c2ccccc2C)oc1C (stereo not given)	-0.58	81	-3	-0.13	-18	12	x	x
CCOC(=O)C1=C(C)NC2=C(C(=O)CCC2)C1c1ccsc1 (stereo not given)	-0.44	88	5	0.75	9	4	x	x
COc1cc2c(C(=O)NCc3ccc(C)o3)cn(CC(C)C)c(=O)c2cc1OC	0.23	96	4	0.041	6	-1	x	x
Cc1cccc(N2CCN(C(=O)C3CCN(S(=O)(=O)c4cccc5cccnc45)CC3)CC2C)c1 (stereo not given)	-1.9	84	2	8.6*	-19	4	-12	u
